About 410 targets per protein were measured; listed, in parts, are those with the strongest signals and a random draw of the rest.
Experiments:
Assay in all cases: glycan array binding signal (z-score within array); higher = stronger binding
Conditions in all cases: glycan notation: IUPAC condensed, linker removed
[1] = biological target: GalNAc(b1-3)Gal(a1-4)Gal(b1-4)GlcNAc
Summary of the method: (§1)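 Glycan array data were curated from 3228 arrays in the Consortium for Functional Glycomics database and kept only where the protein sequence was available. Glycan names were converted to IUPAC-condensed notation, and columns mapping to the same glycan were averaged. The binding signal is a within-array Z-score, averaged across arrays of the same protein sequence at different concentrations or buffers and across linkers. Negative Z-scores can be read as non-binding.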

[2] = biological target: GalNAc(b1-3)Gal(a1-4)Gal(b1-4)GlcNAc(b1-3)Gal(b1-4)Glc
Summary of the method: as §1

GalNAc6S(b1-4)GlcNAc = biological target: GalNAc6S(b1-4)GlcNAc
Summary of the method: as §1

[3] = biological target: GlcNAc(a1-4)Gal(b1-4)GlcNAc
Summary of the method: as §1

[4] = biological target: GlcNAc(b1-2)[GlcNAc(b1-4)]Man(a1-3)[GlcNAc(b1-4)][GlcNAc(b1-2)Man(a1-6)]Man(b1-4)GlcNAc(b1-4)GlcNAc
Summary of the method: as §1

[5] = biological target: GlcNAc(b1-3)Gal(b1-4)GlcNAc(b1-3)Gal(b1-4)GlcNAc(b1-2)[GlcNAc(b1-3)Gal(b1-4)GlcNAc(b1-3)Gal(b1-4)GlcNAc(b1-6)]Man(a1-6)[GlcNAc(b1-3)Gal(b1-4)GlcNAc(b1-3)Gal(b1-4)GlcNAc(b1-2)Man(a1-3)]Man(b1-4)GlcNAc(b1-4)[Fuc(a1-6)]GlcNAc
Summary of the method: as §1

[6] = biological target: GlcNAc(b1-3)Gal(b1-4)GlcNAc(b1-3)Gal(b1-4)GlcNAc(b1-3)Gal(b1-4)GlcNAc(b1-2)Man(a1-3)[GlcNAc(b1-3)Gal(b1-4)GlcNAc(b1-3)Gal(b1-4)GlcNAc(b1-3)Gal(b1-4)GlcNAc(b1-2)Man(a1-6)]Man(b1-4)GlcNAc(b1-4)[Fuc(a1-6)]GlcNAc
Summary of the method: as §1

[7] = biological target: GlcNAc(b1-3)Gal(b1-4)GlcNAc(b1-3)Gal(b1-4)GlcNAc(b1-3)Gal(b1-4)GlcNAc(b1-3)Gal(b1-4)GlcNAc(b1-2)Man(a1-3)[GlcNAc(b1-3)Gal(b1-4)GlcNAc(b1-3)Gal(b1-4)GlcNAc(b1-3)Gal(b1-4)GlcNAc(b1-3)Gal(b1-4)GlcNAc(b1-2)Man(a1-6)]Man(b1-4)GlcNAc(b1-4)[Fuc(a1-6)]GlcNAc
Summary of the method: as §1

[8] = biological target: GlcNAc(b1-3)Gal(b1-4)GlcNAc(b1-6)[Gal(b1-3)]GalNAc
Summary of the method: as §1

GlcNAc(b1-3)GalNAc = biological target: GlcNAc(b1-3)GalNAc
Summary of the method: as §1

GlcNAc(b1-6)GalNAc = biological target: GlcNAc(b1-6)GalNAc
Summary of the method: as §1

Kdn(a2-3)Gal(b1-4)GlcNAc = biological target: Kdn(a2-3)Gal(b1-4)GlcNAc
Summary of the method: as §1

[9] = biological target: Man(a1-2)Man(a1-3)[Man(a1-2)Man(a1-6)]Man
Summary of the method: as §1

[10] = biological target: Neu5Ac(a2-3)Gal(b1-3)GalNAc(b1-4)[Neu5Ac(a2-8)Neu5Ac(a2-3)]Gal(b1-4)Glc
Summary of the method: as §1

[11] = biological target: Neu5Ac(a2-3)Gal(b1-3)GlcNAc(b1-6)GalNAc
Summary of the method: as §1

[12] = biological target: Neu5Ac(a2-3)Gal(b1-4)GlcNAc(b1-3)Gal(b1-4)GlcNAc(b1-2)Man(a1-3)[Neu5Ac(a2-3)Gal(b1-4)GlcNAc(b1-3)Gal(b1-4)GlcNAc(b1-2)Man(a1-6)]Man(b1-4)GlcNAc(b1-4)GlcNAc
Summary of the method: as §1

[13] = biological target: Neu5Ac(a2-3)Gal(b1-4)GlcNAc(b1-3)Gal(b1-4)GlcNAc(b1-6)[Gal(b1-3)]GalNAc
Summary of the method: as §1

[14] = biological target: Neu5Ac(a2-3)Gal(b1-4)GlcNAc(b1-6)GalNAc
Summary of the method: as §1

[15] = biological target: Neu5Ac(a2-3)Gal(b1-4)GlcNAc(b1-6)[Gal(b1-3)]GalNAc
Summary of the method: as §1

[16] = biological target: Neu5Ac(a2-3)Gal(b1-4)[Fuc(a1-3)]GlcNAc6S
Summary of the method: as §1

Neu5Ac(a2-3)GalNAc = biological target: Neu5Ac(a2-3)GalNAc
Summary of the method: as §1

[17] = biological target: Neu5Ac(a2-6)Gal(b1-4)GlcNAc(b1-2)Man
Summary of the method: as §1

[18] = biological target: Neu5Ac(a2-6)Gal(b1-4)GlcNAc(b1-2)Man(a1-3)[GlcNAc(b1-2)Man(a1-6)]Man(b1-4)GlcNAc(b1-4)GlcNAc
Summary of the method: as §1

[19] = biological target: Neu5Ac(a2-6)Gal(b1-4)GlcNAc(b1-2)Man(a1-6)[GlcNAc(b1-2)Man(a1-3)]Man(b1-4)GlcNAc(b1-4)GlcNAc
Summary of the method: as §1

[20] = biological target: Neu5Ac(a2-8)Neu5Ac(a2-3)[Gal(b1-3)GalNAc(b1-4)]Gal(b1-4)Glc
Summary of the method: as §1

[21] = biological target: Neu5Gc(a2-3)Gal(b1-3)GlcNAc
Summary of the method: as §1

[22] = biological target: Neu5Gc(a2-8)Neu5Gc(a2-3)Gal(b1-4)GlcNAc
Summary of the method: as §1

[23] = biological target: Neu5Gc(a2-8)Neu5Gc(a2-6)Gal(b1-4)GlcNAc
Summary of the method: as §1

B1: DC-ASGPR L+GEE (Homo sapiens) (protein)
chain: MTRTYENFQYLENKVKVQGFKNGPLPLQSLLQRLRSGPCHLLLSLGLGLLLLVIICVVGFQNSKFQRDLVTLRTDFSNFTSNTVAEIQALTSQGSSLEETIASLKAEVEGFKQERQAGVSELQEHTTQKAHLGHCPHCPSVCVPVHSEMLLRVQQLVQDLKKLTCQVATLNNNGEEASTEGTCCPVNWVEHQDSCYWFSHSGMSWAEAEKYCQLKNAHLVVINSREEQNFVQKYLGSAYTWMGLSDPEGAWKWVDGTDYATGFQNWKPGQPDDWQGHGLGGGEDCAHFHPDGRWNDDVCQRPYHWVCEAGLGQTSQESH
With B1 the “glycan array binding signal (z-score)” value [1] was 4.33, the “glycan array binding signal (z-score)” value [2] was 4.06 and the “glycan array binding signal (z-score)” value (GalNAc6S(b1-4)GlcNAc) was 1.11. The “glycan array binding signal (z-score)” value [3] was -0.367, the “glycan array binding signal (z-score)” value [4] was -0.37 and the “glycan array binding signal (z-score)” value [5] was 0.194. The “glycan array binding signal (z-score)” value [6] was -0.283, the “glycan array binding signal (z-score)” value [7] was 0.512 and the “glycan array binding signal (z-score)” value [8] was -0.411. The “glycan array binding signal (z-score)” value (GlcNAc(b1-3)GalNAc) was -0.439, the “glycan array binding signal (z-score)” value (GlcNAc(b1-6)GalNAc) was 3.71 and the “glycan array binding signal (z-score)” value (Kdn(a2-3)Gal(b1-4)GlcNAc) was -0.074. For the same binder, the “glycan array binding signal (z-score)” value [9] was -0.348, the “glycan array binding signal (z-score)” value [10] was -0.319 and the “glycan array binding signal (z-score)” value [11] was 6.64. The “glycan array binding signal (z-score)” value [12] was -0.164, the “glycan array binding signal (z-score)” value [13] was -0.553 and the “glycan array binding signal (z-score)” value [14] was 3. For the same binder, the “glycan array binding signal (z-score)” value [15] was -0.019, the “glycan array binding signal (z-score)” value [16] was -0.418 and the “glycan array binding signal (z-score)” value (Neu5Ac(a2-3)GalNAc) was -0.223. For the same binder, the “glycan array binding signal (z-score)” value [17] was 0.432, the “glycan array binding signal (z-score)” value [18] was -0.362 and the “glycan array binding signal (z-score)” value [19] was -0.328. For the same binder, the “glycan array binding signal (z-score)” value [20] was 0.544, the “glycan array binding signal (z-score)” value [21] was -0.017 and the “glycan array binding signal (z-score)” value [22] was -0.146. The “glycan array binding signal (z-score)” value [23] was -0.204.
